CDC25B CDK2 inh: human CDC25B-CDK2/CyclinA binding inhibition | HTRF CDC25B-CDK2/CyclinA binding, anti-His/anti-Flag; stronger effect = higher value | AID 1259370 | z-score (concentration not given with the values) | hit rate 0.72% among 94,000 | P30305+P24941; in the data active = z-score above about 3.2
HIV TAR-Tat: HIV-1 TAR-Tat binding disruption; HIV-1 TAR RNA, Tat peptide displacement FRET; stronger effect = higher value; z-score (concentration not given with the values); hit rate 0.6% among 100,000; AID 1259389; active = z-score of 3 or more in at least 2 runs
An asterisk follows results filed as active; ! = a repeat was not active. Shown are actives, neighbours in structure and some others; about 0.93% of the full set was active somewhere.

CSc1nc2c(c(=O)[nH]1)C(c1ccc(O)c(O)c1)CC(=O)N2 (stereo unspecified) was read as CDC25B CDK2 inh 5.6 and HIV TAR-Tat 18*.
For C=C(C)Cn1c(CN2CCOCC2)nc2c1c(=O)n(C)c(=O)n2C the results were CDC25B CDK2 inh -1.9 and HIV TAR-Tat -0.99.
For CC1CCCC(NC(=O)C2CCN(S(=O)(=O)c3ccc4c(c3)CCC(=O)N4)CC2)C1C (stereo unspecified) the results were CDC25B CDK2 inh 0.29 and HIV TAR-Tat 0.14.
Cc1ccc(-n2nc3ccc(N)cc3n2)cc1 was read as CDC25B CDK2 inh -0.46 and HIV TAR-Tat -0.96.
`CCOCCCNC(=O)c1oc2ccc3nc(N(C)C)sc3c2c1C` gave HIV TAR-Tat 0.6.
COc1cc(CNc2ccc3[nH]c(=O)[nH]c3c2)cc(Br)c1OCc1cccs1 was read as CDC25B CDK2 inh 8.9*.
CC1CCC(NC(=O)C2(C)Cn3c(cc4occc43)C(=O)N2Cc2cccs2)CC1 (stereo unspecified) was read as HIV TAR-Tat 10*.
For Cc1ccc2c(=O)cc(C(=O)Nc3sc4c(c3C(N)=O)CCCC4)oc2c1C the results were CDC25B CDK2 inh 0.75 and HIV TAR-Tat -1.2.
`COc1cccc(C2Nc3cccc4cccc(c34)N2)c1O` gave CDC25B CDK2 inh 0.43 and HIV TAR-Tat 22*.
CC1CCCCN1CCN1C(=O)c2cc3ccccc3n2CC1(C)C(=O)NC1CCCCC1 (stereo unspecified) was read as HIV TAR-Tat 18*.
CCOC(=O)c1ccc2c(c1)[C@@H]1C=CC[C@@H]1[C@H](c1ccc(C(=O)OC)cc1)N2 was read as CDC25B CDK2 inh 0.35 and HIV TAR-Tat 0.76.
Cc1ccc(Nc2ncnc3ccccc23)cc1C was read as CDC25B CDK2 inh 11*!.
`CCC(C#N)(c1ccccc1)c1ccc([N+](=O)[O-])cc1` (stereo unspecified) gave CDC25B CDK2 inh 0.85.
Cc1cc(C)c2c(n1)nn1c(C)c(CCC(=O)NC3CCCC3)c(C)nc21 was read as CDC25B CDK2 inh -1.8 and HIV TAR-Tat 2.5.
`S=C(Nc1ccc2nc3c4ccccc4c4ccccc4c3nc2c1)NC1CC1` gave CDC25B CDK2 inh 7.1*.
`CN1CCc2cc(NC(=O)Nc3cccnc3)ccc21` gave CDC25B CDK2 inh 23*.
Screening Brc1ccc(C2Nc3cccc4cccc(c34)N2)cc1 returned CDC25B CDK2 inh -0.51 and HIV TAR-Tat -0.41.
Screening O=C(O)c1ccccc1C(=O)Nc1ccc2c(c1)C(=O)c1ccccc1C2=O returned CDC25B CDK2 inh 7.8*.
Screening CC(C(=O)NCc1cccs1)n1ncn2c(cc3occc32)c1=O (stereo unspecified) returned CDC25B CDK2 inh 3.1 and HIV TAR-Tat -0.14.
For O=C(NCCC1=CCCCC1)c1cc2c(Cl)ccc3c2n1CCO3 the results were HIV TAR-Tat 0.14.
For N#Cc1c(-c2cccnc2)cc(-c2ccc(F)cc2)nc1N the results were CDC25B CDK2 inh -2.4 and HIV TAR-Tat 0.76.
Cc1nnc(SCC(=O)Nc2ncc3c(n2)CC(c2ccco2)CC3=O)s1 (stereo unspecified) was read as CDC25B CDK2 inh 4.2 and HIV TAR-Tat -1.4.
Screening N#CC1=C2SCN(c3ccc(Cl)cc3)CN2C(=O)CC1c1cccs1 (stereo unspecified) returned CDC25B CDK2 inh 6.3* and HIV TAR-Tat -0.61.
`CSc1nc(C)cc(Nc2ccc(N3CCC(C)CC3)cc2)n1` gave CDC25B CDK2 inh -0.87 and HIV TAR-Tat 0.65.
`CCC(CC)C(=O)Nc1nnc(COC)s1` gave CDC25B CDK2 inh -1.3 and HIV TAR-Tat -1.5.
CCOC(=O)CN1CSC2=C(C#N)C(c3ccc(F)cc3)CC(=O)N2C1 (stereo unspecified) was read as CDC25B CDK2 inh -0.34 and HIV TAR-Tat 2.3.
`COc1ccc(S(=O)(=O)N2CCc3cc(OC)c(OC)cc3C2c2ccc(OC)c(OC)c2)cc1` (stereo unspecified) gave CDC25B CDK2 inh -0.15 and HIV TAR-Tat 0.26.
For Nc1cc(S(=O)(=O)O)c(N)c2c1C(=O)c1ccccc1C2=O the results were CDC25B CDK2 inh -2.4.
`O=c1cc(-c2ccccc2)oc2ccc(-c3nn[nH]n3)cc12` gave CDC25B CDK2 inh -1.1.
O=C(CSc1nc2ccccc2c(=O)[nH]1)Nc1cccc(Cl)c1 was read as HIV TAR-Tat 1.8.
`Clc1ccc(/C=N/Nc2ccc(-c3cnco3)cc2)cc1` gave CDC25B CDK2 inh -0.62.
CCOC(=O)c1nc2ccccc2n(C)c1=O was read as CDC25B CDK2 inh 23* and HIV TAR-Tat -1.3.
O=C(CSc1ccc(-c2cccs2)nn1)NCC1CCCO1 (stereo unspecified) was read as HIV TAR-Tat 1.9.
CCN1CCN(c2cc(=O)n3c(n2)SCCC3)CC1 was read as CDC25B CDK2 inh 0.28 and HIV TAR-Tat 0.68.

Source: PubChem BioAssay
